Measured values from the supplement of paper PMC4723716.
± gives the uncertainty stated by the source. The full ranking holds about 9,900 compounds; the median of “viability index relative to DMSO control” is about 1, and the lowest 2% start at about 0.85. The sample as a whole holds a higher share of the lowest values than the screen did.

Tested on: Plasmodium falciparum NF54 stage V gametocytes
Test: viability index relative to DMSO control (fraction); higher = less gametocyte killing
Settings: 2.5 µM, incubation time: 72 h
Outline: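 Gametocytes (P. falciparum NF54, stage V) were treated with compound at 2.5 µM for 72 hr at 37°C in low oxygen, in serum-free medium at 0.75% gametocytemia and 1.25% hematocrit. Counts of 20–70 µm2 red particles, taken from one field per well after MitoTracker Red CMXRos with saponin, were divided by the plate mean of solvent-only wells. This ratio is the viability index.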

[1] = library set: Broad Institute DOS

SMILES | viability index [1] | viability index (library set: Broad Institute Blood Stage)
C[C@H](CO)N1C[C@H](C)[C@@H](CN(C)C(=O)Nc2ccc3c(c2)OCO3)Oc2c(NC(=O)c3nc4ccccc4s3)cccc2C1=O | 1.01 ± 0.041 | –
C[C@H]1CN([C@@H](C)CO)C(=O)c2c(c3ccccc3n2C)-c2ccccc2CO[C@@H]1CN(C)C(=O)[C@@H](Cc1ccccc1)N(C)C | 1.07 ± 0.11 | –
CCCN(C)C[C@@H]1Oc2cc(/C=C/c3ccccc3)ccc2S(=O)(=O)N([C@@H](C)CO)C[C@H]1C | 1.102 ± 0.0059 | –
COc1ccc2c3c([C@@H](CO)N(C[C@]33CN(C3)C(=O)Cc3ccncc3)C(=O)Nc3ccc(F)cc3)n(C)c2c1 | 0.974 ± 0.085 | –
Cc1ccc(S(=O)(=O)N(C)C[C@H]2Oc3cc(C#CC4CCCC4)ccc3S(=O)(=O)N([C@H](C)CO)C[C@@H]2C)cc1 | 0.676 ± 0.26 | –
CC(C)NC(=O)N1Cc2cc(C(=O)NC3CCC3)nc(-c3cccc(-c4cncnc4)c3)c2[C@@H]1CCO | 1.01 ± 0.018 | –
O=C(C[C@H]1CC[C@@H](NC(=O)C2CC2)[C@H](CO)O1)Nc1ccccc1 | 0.839 ± 0.19 | –
Cc1ccccc1-c1ccc2c(c1)O[C@H](CN(C)C(=O)Nc1ccc(C(F)(F)F)cc1)[C@H](C)CN([C@H](C)CO)S2(=O)=O | 0.988 ± 0.082 | –
CN1C(=O)c2cc(NC(=O)C3CCOCC3)ccc2OC[C@@H]2O[C@H](CC(=O)NCc3ccccc3F)CC[C@H]21 | 1.04 ± 0.032 | –
C[C@H](CO)N1C[C@H](C)[C@@H](CN(C)Cc2ccccc2)Oc2c(NC(=O)Cc3cn(C)c4ccccc34)cccc2C1=O | 0.744 ± 0.038 | –
C[C@@H]1CN([C@H](C)CO)C(=O)c2cc(NC(=O)C3CCCCC3)ccc2O[C@@H](C)CCCCO[C@H]1CN(C)C(=O)CCC(F)(F)F | 1.05 ± 0.096 | –
C[C@@H]1CN([C@@H](C)CO)C(=O)c2cccc(NC(=O)NC3CCCCC3)c2O[C@@H]1CN(C)Cc1ccc(C(F)(F)F)cc1 | 0.813 ± 0.08 | –
C[C@H]1CN([C@@H](C)CO)C(=O)c2c(c3ccccc3n2C)-c2ccccc2CO[C@@H]1CN(C)C(=O)NC1CCCCC1 | 1.04 ± 0.11 | –
C[C@H](NC(=O)C[C@@H]1C=C[C@H](NS(=O)(=O)c2cccc(F)c2)[C@H](CO)O1)c1ccccc1 | 1.08 ± 0.11 | –
COc1ccc(NC(=O)N2CC[C@@]3(CC2)CN([C@H](CO)c2c3c3ccc(OC)cc3n2C)C(=O)C2CCC2)cc1 | 0.785 ± 0.057 | –
CO[C@H]1CN(C)C(=O)c2cc(NC(=O)c3ccc(F)cc3)ccc2OC[C@@H](C)N(C(=O)CC2CC2)C[C@H]1C | 1.099 ± 0.004 | –
COc1ccccc1-c1ccc2c(c1)[C@H]1[C@H](CCN1C(=O)C1CCC1)[C@@H](CO)N2 | 0.865 ± 0.097 | –
O=S(=O)(c1ccccc1)N1CCCCN2[C@H](C1)[C@H](c1ccc(C#CC3CCCC3)cc1)[C@@H]2CO | 1.03 ± 0.031 | –
Cc1cccc(S(=O)(=O)N2C[C@H]3[C@@H](c4ccccc42)[C@H](CO)N3Cc2ccc3c(c2)OCO3)c1 | 1.01 ± 0.012 | –
N#Cc1ccc(-c2ccc3c(c2)[C@H]2[C@H](CCN2C(=O)C2CCCCC2)[C@H](CO)N3)cc1 | 1.11 ± 0.057 | –
CN1C(=O)c2cc(NC(=O)Nc3ccc(Cl)cc3)ccc2OC[C@@H]2O[C@H](CC(=O)NCCN3CCCCC3)CC[C@H]21 | 0.955 ± 0.11 | –
CN(C)CC(=O)N1C[C@@H]2N[C@H](C1)[C@H]2c1ccc(-c2ccccc2F)cc1 | 0.832 ± 0.011 | –
O=C(c1ccccc1)N1CC(=O)N2[C@H](CO)[C@@H](c3ccc(-c4ccccc4)cc3)[C@H]2C1 | 1.018 ± 0.0095 | –

SMILES | viability index [1] | viability index (library set: Broad Institute Blood Stage)
COc1cccc(-c2ccc3c(c2)[C@@H]2[C@@H](CCN2S(=O)(=O)c2cn(C)cn2)[C@@H](CO)N3)c1 | 0.97 ± 0.14 | –
CN(C)C(=O)c1cccc(-c2ccc3c(c2)[C@H]2[C@H](CCN2C(=O)Cc2ccccc2)[C@@H](CO)N3)c1 | 0.899 ± 0.042 | –
C/C=C/c1ccc([C@@H]2[C@@H](CO)N3C(=O)CN(S(=O)(=O)c4ccccc4)C[C@H]23)cc1 | 1.11 ± 0.026 | –
Cc1ccc(S(=O)(=O)N2CC[C@@H]3[C@H]2c2cc(-c4cccc(C(=O)N(C)C)c4)ccc2N[C@@H]3CO)cc1 | 0.885 ± 0.055 | –
Cc1ccc(OC(=O)N(C)C[C@@H]2OCc3ccccc3-c3ccccc3C(=O)N([C@H](C)CO)C[C@@H]2C)cc1 | 0.993 ± 0.036 | –
N#C[C@@H]1[C@@H](c2ccccc2C2=CCCCC2)[C@H](CO)N1S(=O)(=O)c1ccccc1 | 1.05 ± 0.1 | –
CCC(=O)N1[C@@H](CO)[C@@H]2c3ccccc3N(C(=O)Nc3ccc(Cl)cc3)C[C@@H]21 | 1.1 ± 0.044 | –
C/C=C/c1ccc2n(c1=O)C[C@@H]1N[C@H]2[C@H](C(=O)NC2CCCC2)[C@H]1CO.C/C=C\c1ccc2n(c1=O)C[C@@H]1N[C@H]2[C@H](C(=O)NC2CCCC2)[C@H]1CO | 1.04 ± 0.018 | –
COc1ccc(C#Cc2cccc(-c3nc(C(=O)Nc4ccc(-c5ccccc5)cc4)cc4c3[C@@H](CCO)N(S(=O)C(C)(C)C)C4)c2)cc1OC (stereo partly drawn) | 1.016 ± 0.0075 | –
COc1ccc(-c2ccc3c(c2)[C@@H]2[C@@H](CCN2C(=O)c2cccc(F)c2)[C@H](CO)N3)cc1 | 0.848 ± 0.042 | –
O=C(NCC[C@H]1CC[C@@H](NC(=O)c2ccncc2)[C@H](CO)O1)Nc1ccc(Cl)cc1 | 1.17 ± 0.023 | –
O=C(Cc1ccncc1)N1CC[C@@H]2[C@H]1c1cc(-c3ccccc3F)ccc1N[C@@H]2CO | 1.03 ± 0.046 | –
O=S(=O)(c1cccc(F)c1)N1[C@@H]2CNC[C@H]1[C@H]2c1ccc(-c2ccccc2F)cc1 | 1.06 ± 0.051 | –
CC(C)(C)S(=O)N1Cc2cc(C(=O)NCc3ccc4c(c3)OCO4)nc(-c3cccc(-c4cc5ccccc5o4)c3)c2[C@H]1CCO (stereo partly drawn) | 0.656 ± 0.04 | –
C/C=C/c1ccc([C@H]2[C@H]3CNC[C@@H]2N3C(=O)Nc2ccc3c(c2)OCO3)cc1 | 1.05 ± 0.093 | –
Cc1ccc(S(=O)(=O)Nc2ccc3c(c2)C(=O)N([C@@H](C)CO)C[C@@H](C)[C@H](CN(C)S(=O)(=O)c2cccs2)OCCCC[C@@H](C)O3)cc1 | 1.13 ± 0.086 | –
COc1ccc2c3c([C@@H](CO)N(C)C[C@]33CCN(CC3)C(=O)CN3CCOCC3)n(C)c2c1 | 0.9699 ± 0.0061 | –
O=C(c1cccc(F)c1)N1CC2(C1)[C@H](c1ccccc1)[C@@H](CO)N2Cc1ccccn1 | 1.13 ± 0.11 | –
COc1cccc(CN2C[C@@]3(C2)CN([C@@H](CO)c2[nH]c4cc(OC)ccc4c32)C(=O)C2CC2)c1 | 0.956 ± 0.11 | –
CO[C@H]1CN(C)C(=O)c2cc(NS(=O)(=O)CC(F)(F)F)ccc2OC[C@@H](C)NC[C@H]1C | 1.07 ± 0.0046 | –
COc1ccc2c3c([nH]c2c1)[C@@H](CO)N(C[C@]31CCN(CC1)S(C)(=O)=O)C(=O)NC1CCCC1 | 1.01 ± 0.02 | –
COc1ccc(S(=O)(=O)Nc2ccc3c(c2)C(=O)N([C@@H](C)CO)C[C@@H](C)[C@@H](CN(C)S(=O)(=O)c2ccc(Cl)cc2)OCCCC[C@H](C)O3)cc1 | 0.911 ± 0.031 | –
O=C(CN1CCOCC1)N1CC(=O)N2[C@H](C1)[C@H](c1ccc(C3=CCCCC3)cc1)[C@@H]2CO | 1.02 ± 0.035 | –

SMILES | viability index [1] | viability index (library set: Broad Institute Blood Stage)
CCCC(=O)N1CC[C@@]2(CC1)CN([C@@H](CO)c1[nH]c3cc(OC)ccc3c21)S(=O)(=O)c1ccc(C)cc1 | – | 0.655 ± 0.046
CC(C)NC(=O)N1Cc2cc(C(=O)NC3Cc4ccccc4C3)nc(-c3cccc(-c4cccnc4)c3)c2[C@@H]1CCO | 0.97 ± 0.052 | –
O=C(N[C@H]1C=C[C@@H](CC(=O)N2CCN(c3ccccc3)CC2)O[C@H]1CO)c1ccccc1 | 1.04 ± 0.087 | –
C[C@@H]1CN([C@@H](C)CO)C(=O)c2cc(NC(=O)Nc3cccc4ccccc34)ccc2O[C@@H](C)CCCCO[C@@H]1CN(C)S(=O)(=O)c1cn(C)cn1 | 0.949 ± 0.081 | –
N#Cc1cccc(-c2ccc([C@H]3[C@@H]4CN(C(=O)c5ccc6c(c5)OCO6)C[C@H]3N4)cc2)c1 | 1.09 ± 0.072 | –
COCC(=O)N1C[C@@H](C)[C@H](OC)CN(C)C(=O)c2ccc(NC(=O)Nc3cccc(F)c3)cc2OC[C@@H]1C | 1.032 ± 0.0043 | –
COCC(=O)N1C[C@@]2(C1)CN([C@H](CO)c1[nH]c3cc(OC)ccc3c21)C(=O)Nc1ccccc1F | 1.03 ± 0.071 | –
COc1ccc(NC(=O)N2C[C@@]3(C2)CN([C@@H](CO)c2[nH]c4cc(OC)ccc4c32)C(C)=O)cc1 | 1.01 ± 0.1 | –
COc1ccc(S(=O)(=O)Nc2ccc3c(c2)C(=O)N([C@@H](C)CO)C[C@H](C)[C@@H](CN(C)Cc2ccc(C(F)(F)F)cc2)OCCCC[C@@H](C)O3)cc1 | 0.829 ± 0.0097 | –
CCNC(=O)C[C@@H]1CC[C@H]2[C@@H](COC[C@H](O)CN2C(=O)c2ccccn2)O1 | 1.14 ± 0.062 | –
CN(C)C(=O)c1cccc(-c2ccc3c(c2)[C@@H]2[C@@H](CCN2C(=O)c2cnccn2)[C@@H](CO)N3)c1 | 1.12 ± 0.032 | –
C[C@@H]1CN([C@@H](C)CO)C(=O)c2cccc(NC(=O)c3ccc(-c4nccs4)cc3)c2O[C@H]1CN(C)C(=O)Nc1ccc(C(F)(F)F)cc1 | 1.011 ± 0.0069 | –
C/C=C/c1ccc([C@H]2[C@@H](CNC(=O)CC3CC3)N(C(=O)CC)[C@H]2CO)cc1 | 1.05 ± 0.054 | –
O=C(Nc1cc(F)ccc1F)N1CCCCN2[C@H](CO)[C@H](c3ccc(C4=CCCCC4)cc3)[C@H]2C1 | 0.686 ± 0.018 | –
OC[C@H]1[C@@H](c2ccc(C#Cc3ccccc3F)cc2)[C@H]2CN(CC3CCOCC3)CCCCN21 | 0.938 ± 0.011 | –
COc1ccccc1-c1ccc2c(c1)[C@H]1[C@H](CCN1S(=O)(=O)c1ccc(C)cc1)[C@@H](CO)N2 | 0.811 ± 0.098 | –
COc1ccccc1-c1ccc2n(c1=O)C[C@@H]1[C@@H](CO)[C@H](C(=O)N3CCOCC3)[C@H]2N1CC1CC1 | 1.04 ± 0.016 | –
C/C=C/c1ccc([C@H]2[C@H]3CN(S(=O)(=O)c4ccccc4)CC(=O)N3[C@H]2CO)cc1 | 1.03 ± 0.034 | –
COc1ccccc1NC(=O)N1C[C@@H]2N[C@H](C1)[C@H]2c1ccc(/C=C/c2ccccc2)cc1 | 0.976 ± 0.048 | –
COc1ccccc1-c1ccc2c(c1)[C@H]1[C@H](CCN1Cc1ccccc1F)[C@@H](CO)N2 | 1.02 ± 0.035 | –
COCC(=O)Nc1ccc2c(c1)C(=O)N(C)C[C@@H](OC)[C@H](C)CN(CCc1ccccc1)[C@H](C)CO2 | 1.05 ± 0.042 | –
OC[C@H]1[C@@H](c2ccc(-c3cccc(F)c3)cc2)[C@@H]2CN(Cc3cncnc3)CCCCN12 | 0.963 ± 0.1 | –
